Screens deposited in PubChem BioAssay by National Center for Advancing Translational Sciences (NCATS).
The list is not random: actives were taken first. Their share in the collection is about 4.6%.
TRHR enhancer: qHTS for Small Molecule Agonists and Allosteric Enhancers of Human TRH Receptor: Primary Screen for Enhancers. Thyrotropin-releasing hormone receptor (Homo sapiens), P34981. TRHR cells, fluo-8 calcium fluorescence, EC20 TRH enhancement. enhancement, % at 2 µM. actives 0.66% (n = 360,000). AID 493056, 2011; in the data active = enhancement above about 30%; note: 0% is about no effect
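TRHR-expressing cells loaded with fluo-8 calcium dye were read kinetically (ex 480/em 530) during compound addition, then stimulated with an EC20 of TRH (10 nM final). Enhancement of the Gq-mediated intracellular calcium response was scored.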
TRHR ag: qHTS for Small Molecule Agonists and Allosteric Enhancers of Human TRH Receptor: Primary Screen for Agonists; activation, % at 2 µM; actives 0.18% (n = 360,000); AID 493084, 2011; TRHR cells, calcium flux fluo-8, FDSS agonist mode; note: 0% is about no effect
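Steps: seed TRHR cells overnight; add fluo-8 no-wash Ca dye, RT 30 min–1.5 h; record 10 s baseline; pin-transfer compounds; monitor fluorescence 1 cycle/s for the agonist window. Calcium increases flag candidate agonists.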
D1 PAM: Potentiators of Human D1 Dopamine Receptor: qHTS; D(1A) dopamine receptor (Homo sapiens), P21728; HEK293 TREx D1 cells, calcium flux, dopamine EC20 potentiation; potentiation, % at 10 µM; actives 0.036% (n = 360,000); AID 504651, 2011; in the data active = potentiation above about 30%; note: 0% is about no effect
Target sequence (P21728 whole entry, looked up): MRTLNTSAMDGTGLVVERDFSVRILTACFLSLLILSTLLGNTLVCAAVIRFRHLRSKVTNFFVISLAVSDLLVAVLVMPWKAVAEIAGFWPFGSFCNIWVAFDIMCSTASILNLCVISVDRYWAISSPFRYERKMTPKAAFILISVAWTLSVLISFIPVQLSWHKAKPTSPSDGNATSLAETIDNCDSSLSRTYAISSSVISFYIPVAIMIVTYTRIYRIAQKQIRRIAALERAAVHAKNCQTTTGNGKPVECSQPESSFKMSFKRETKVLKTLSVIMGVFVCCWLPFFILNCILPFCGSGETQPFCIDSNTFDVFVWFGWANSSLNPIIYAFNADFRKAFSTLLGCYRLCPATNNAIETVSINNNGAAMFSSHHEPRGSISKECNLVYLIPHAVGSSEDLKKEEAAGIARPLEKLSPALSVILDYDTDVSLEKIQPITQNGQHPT
D1 ag: Allosteric Agonists of the Human D1 Dopamine Receptor: qHTS; D(1A) dopamine receptor (Homo sapiens), P21728; HEK293 T-REx D1 cells, calcium flux, agonist mode; activation, % at 2 µM; actives 1% (n = 360,000); AID 504660, 2011; note: 0% is about no effect
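Tetracycline-induced HEK293 TREx D1 cells, force-coupled to calcium signalling, were dye-loaded with a no-wash calcium kit. Compound was pin-added after a 10 s baseline. Fluorescence was read kinetically at 1 cycle/s for 180 s, with calcium rises flagged as agonism.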
D1 antagonist: Antagonist of Human D 1 Dopamine Receptor: qHTS; D(1A) dopamine receptor (Homo sapiens), P21728; HEK293 TREx D1 cells, calcium flux, dopamine EC80; active compounds read low; activity change, negative = inhibition, % at 10 µM; actives 3.2% (n = 360,000); in the data active = activity change below about -30%; note: % is set by controls: 0 for no effect and ±100 for the full control effect
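Inducible Hek293 Trex D1 cells (tetracycline, overnight, 30 C). Calcium dye 30–90 min RT. Antagonist mode: EC80 dopamine added after 180 s compound read.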
Epigenetic reg: Quantitative High-Throughput Screen for Regulators of Epigenetic Control | murine LDR cells, GFP reporter derepression, 30 h | Potency, µM (top dose mostly 53.9 µM), for inactives: at the highest dose GFP activation, hits mostly activators | actives 0.2% (n = 280,000); active = well fitted activation curve with a large enough effect; note: potency is the fitted concentration of half-maximal effect; % of control where 0% means no effect; nearly all actives have a fitted effect of over 60% in size
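GFP-positive cell count by laser-scanning cytometry (objects 20–120 um) after 30 h, 37 C compound exposure of murine LDR cells; reporter is CMV-GFP integrated at a silenced locus, inducible by HDAC or DNMT inhibitors.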
* = called active by the depositor; [ ] = remark or other dose. Cut-off read from the data, not from the text of the source, unless noted: active = activation above about 30%; inactive = the rest.

Results for COc1ccc(N(Cc2cc3cc(OC)ccc3[nH]c2=O)C(=O)c2cccnc2)cc1 ?
TRHR enhancer: -1.9; TRHR ag: 0.2; D1 PAM: -3.8; D1 ag: 3.4; D1 antagonist: 2.0; Epigenetic reg: -8.1%

How did CCN(CC)c1ccc(/C=N/Nc2nc3ccccc3[nH]2)cc1 do in these assays?
TRHR enhancer: 2.4; TRHR ag: -0.2; D1 PAM: -2.3; D1 ag: 1.1; D1 antagonist: -61.6*; Epigenetic reg: inconclusive

How did CC(=O)Nc1ccc(-c2ccc(NC(C)=O)c(O)c2)cc1O do in these assays?
TRHR enhancer: -4.4; TRHR ag: 0.8; D1 PAM: -7.0; D1 ag: 0.4; D1 antagonist: -32.3*; Epigenetic reg: 3.2%

Results for Cc1ccc(O)c(-c2cc(C(F)(F)C(F)F)[nH]n2)c1 ?
TRHR enhancer: -0.5; TRHR ag: -1.1; D1 PAM: 14.4; D1 ag: 164.1*; D1 antagonist: -9.9; Epigenetic reg: 0.3%

Results for Cc1cccc(C)c1NC(=O)Nc1csc2c1CCCC2 ?
TRHR enhancer: -0.3; TRHR ag: -0.2; D1 PAM: -2.2; D1 ag: 0.6; D1 antagonist: -7.9; Epigenetic reg: 0.0%

Results for CCOc1ccc(-n2cc(-c3ccccc3)c3c(NCCc4ccccc4)ncnc32)cc1 ?
TRHR enhancer: -3.8; TRHR ag: 0.6; D1 PAM: -3.0; D1 ag: 1.2; D1 antagonist: 8.4; Epigenetic reg: 0.7%

How did CCN(CC)c1nn2c(=O)c(C(=O)NCCc3ccc(C)cc3)cnc2s1 do in these assays?
TRHR enhancer: -12.8; TRHR ag: 0.0; D1 PAM: -5.3; D1 ag: -0.3; D1 antagonist: 7.8; Epigenetic reg: 0.8%

What do the screens show for `O=C(CC1Sc2ccccc2NC1=O)c1ccc(Br)cc1` (centres undefined)?
TRHR enhancer: 2.6; TRHR ag: 0.3; D1 PAM: -5.3; D1 ag: 0.5; D1 antagonist: -55.8*; Epigenetic reg: 1.3%

What do the screens show for `O=C(COC(=O)c1cccnc1Cl)NCCCc1ccccc1`?
TRHR enhancer: -5.9; TRHR ag: -0.5; D1 PAM: -3.8; D1 ag: 1.6; D1 antagonist: -3.4

How did COc1ccc(C(=O)Nc2cccc(C(=O)OCc3cc(=O)n4nc(C5CC5)sc4n3)c2)cc1 do in these assays?
TRHR enhancer: 3.7; TRHR ag: -2.0; D1 PAM: 0.3; D1 ag: 4.2; D1 antagonist: -0.8; Epigenetic reg: inconclusive

Results for O=C(NCCc1cccc(Cl)c1)c1cccc([N+](=O)[O-])c1 ?
TRHR enhancer: -3.3; TRHR ag: -1.6; D1 PAM: -3.9; D1 ag: 3.6; D1 antagonist: -42.4*; Epigenetic reg: 0.0%

How did Cc1ccc(-c2nc3ccccc3[nH]2)s1 do in these assays?
TRHR enhancer: 35.2*; TRHR ag: -1.3; D1 PAM: 0.7; D1 ag: 2.0; D1 antagonist: 0.5; Epigenetic reg: -1.3%

What do the screens show for `CCc1ccc(Nc2n[n+](-c3ccccc3)c(-c3c(Cl)cccc3Cl)s2)cc1`?
TRHR enhancer: -9.2; TRHR ag: -0.1; D1 PAM: -6.8; D1 ag: 92.5*; D1 antagonist: -69.1*

How did N#Cc1c(C(F)(F)F)cc(-c2ccccc2)nc1SCc1nc(N)nc(N2CCOCC2)n1 do in these assays?
TRHR enhancer: -3.8; TRHR ag: 23.3; D1 PAM: -2.5; D1 ag: 70.2*; D1 antagonist: -17.1; Epigenetic reg: 6.31µM*

Results for CC1Cc2ccccc2N1CC(=O)N(C)c1c(N)n(Cc2ccccc2)c(=O)[nH]c1=O (centres undefined) ?
TRHR enhancer: -1.8; TRHR ag: 1.5; D1 PAM: -2.0; D1 ag: 3.9; D1 antagonist: -7.8

How did COCCn1c(=O)[nH]c2cc(C(=O)NCCCN3CCN(c4ccc(F)cc4)CC3)ccc2c1=O do in these assays?
TRHR enhancer: 4.9; TRHR ag: -0.2; D1 PAM: -2.9; D1 ag: 1.6; D1 antagonist: -39.3*; Epigenetic reg: -0.9%

What do the screens show for `CCCCCCOc1ccc(C2C(=O)N(C3CCCCC3)CC(=O)N2CCC)cc1` (centres undefined)?
TRHR enhancer: 4.5; TRHR ag: 0.0; D1 PAM: 1.7; D1 ag: 2.5; D1 antagonist: 17.8; Epigenetic reg: 0.5%

Results for Cc1ccccc1Cn1nc(C)c(NC(=O)c2nc3n(n2)C(C(F)F)CC(C)N3)c1C (centres undefined) ?
TRHR enhancer: -3.1; TRHR ag: -0.5; D1 PAM: -4.2; D1 ag: 0.3; D1 antagonist: 5.9; Epigenetic reg: -2.1%

What do the screens show for `Cc1ccc(NC(=O)c2ccc(CSc3nnc(C)s3)cc2)cc1`?
TRHR enhancer: 20.2; TRHR ag: 0.0; D1 PAM: 35.4*; D1 ag: 125.1*; D1 antagonist: -10.5; Epigenetic reg: 0.4%

Results for O=c1c2cc(NC(=S)NCCN3CCCCCC3)ccc2nc2n1CCCCC2 ?
TRHR enhancer: -1.1; TRHR ag: 0.6; D1 PAM: 3.1; D1 ag: 4.0; D1 antagonist: 55.2; Epigenetic reg: 3.2%

How did N#Cc1cc2c(nc1SCc1cccc(Cl)c1)CCCCC2 do in these assays?
TRHR enhancer: 1.5; TRHR ag: 0.0; D1 PAM: -2.5; D1 ag: 1.7; D1 antagonist: -38.9*; Epigenetic reg: -2.3%

Results for COc1ccc(Cl)cc1NC(=O)CCN1C(=O)C2C3CCC(C3)C2C1=O (centres undefined) ?
TRHR enhancer: -3.9; TRHR ag: -1.1; D1 PAM: -4.5; D1 ag: 2.4; D1 antagonist: 2.4

How did Cc1cccc(Nc2cc(C)c3c(O)cccc3n2)c1C do in these assays?
TRHR enhancer: -1.6; TRHR ag: 6.2; D1 PAM: -10.1; D1 ag: 13.0; D1 antagonist: -92.4*; Epigenetic reg: 8.1%

How did Cc1cccnc1NC(=O)CNC(=O)COc1ccccc1 do in these assays?
TRHR enhancer: 33.1*; TRHR ag: 0.0; D1 PAM: -5.8; D1 ag: 4.8; D1 antagonist: 32.0

What do the screens show for `O=C(COC(=O)CCC1CCCC1)Nc1ccc(F)cc1`?
TRHR enhancer: 2.6; TRHR ag: 0.4; D1 ag: 4.3; D1 antagonist: 20.3

Results for O=[N+]([O-])c1ccc(N2CCSCC2)cc1 ?
TRHR enhancer: -4.7; TRHR ag: -1.0; D1 PAM: -4.6; D1 ag: 2.0; D1 antagonist: -37.9*; Epigenetic reg: -1.0%

Results for N[C@@](C(=O)O)(c1ccc(P(=O)(O)O)cc1)C1CC1 ?
Epigenetic reg: 2.4%
